Among all 190,000 compounds or so, about 1,300 (0.68%) were called active. The list comes from a sample in which actives are over-represented; it also holds similar structures and randomly drawn compounds. A number with no mark means an inactive call. Rule as the data show it: active = inhibition above about 50%; inactive = the rest.

The target in this experiment is Mannose-6-phosphate isomerase (Homo sapiens) (UniProt P34949). The experiment in a line: MPI inhibition at elevated mannose 6-phosphate – biochemical, fluorescence intensity, high mannose 6-phosphate, primary screen (AID 1220). The settings on record: recombinant PMI enzyme, coupled fluorescence intensity; at 20 µM; hits give high values.
Chain of Mannose-6-phosphate isomerase (Homo sapiens) (P34949 whole entry, looked up): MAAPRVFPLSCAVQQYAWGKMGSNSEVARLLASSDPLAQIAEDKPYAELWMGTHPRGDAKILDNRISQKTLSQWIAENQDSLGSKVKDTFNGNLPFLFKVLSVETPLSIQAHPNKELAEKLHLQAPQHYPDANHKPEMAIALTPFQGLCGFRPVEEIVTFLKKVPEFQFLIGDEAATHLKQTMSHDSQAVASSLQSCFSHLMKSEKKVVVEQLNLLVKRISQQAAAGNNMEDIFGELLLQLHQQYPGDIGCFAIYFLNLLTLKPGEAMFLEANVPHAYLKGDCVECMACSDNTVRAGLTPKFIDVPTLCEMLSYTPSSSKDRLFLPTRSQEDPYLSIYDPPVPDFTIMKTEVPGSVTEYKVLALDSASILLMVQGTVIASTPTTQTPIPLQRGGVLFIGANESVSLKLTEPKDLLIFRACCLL
One may read the inhibition as the change of the read-out against control, counted positive when it falls. With `COc1ccc2c(c1)[nH]c1c(=O)n(Cc3ccco3)cnc12`, the inhibition is 20.7%.
As for `CCOC(=O)N1CCC(NC(=O)C2CCCN(c3nc4ccccc4o3)C2)CC1` (stereo not given), the figure is 3.2%; as for `COCc1cc(CN2CCCC2)c(O)c2ncccc12`, 35.4%.
Regarding `CCOC(=O)c1c(C)oc2c1c(C(c1cccnc1)N1CCN(C)CC1)c(O)c1ccccc12` (stereo not given), the inhibition was 28.8%.
As to `O=C(O)C(=O)Cc1c[nH]c2ccccc12`, the inhibition is -4.1%.
Then `COc1ccc(S(=O)(=O)/N=C2/C=CC(=O)C(C)=C2C)cc1`, with 43.8%; and `COc1cc(NC(=O)CSc2nc(C)c(C)c(C)n2)c(C)cc1[N+](=O)[O-]`, with -6.6%; and `Cc1nc(N2CCCC2)c2ccsc2n1`, with -2.9%.
Then `CCOC(=O)c1c2c3c(cccc3[nH]c1=O)C(=O)c1ccccc1-2`, with -30.6%; and `COc1cc(/C=C(\C#N)c2nc3ccccc3[nH]2)cc(Br)c1OCc1ccc(F)cc1`, with 19.3%; and `O=C(Cn1cnc2sc(-c3ccccc3)cc2c1=O)NCc1ccccc1`, with -8.4%.
With `CC(NC(=S)Nc1cccc(C(F)(F)F)c1)C(C)(C)C` (stereo not given), the inhibition is 54.2% (active).
As for `CCOc1ccc2nc(NS(=O)(=O)c3ccc4c(c3)n(C)c(=O)n4C)sc2c1`, the figure is -21%; as for `CC(=O)c1c(C)nc(-c2ccccc2)nc1N`, -1.3%; as for `COc1cccc(C(c2sc3nc(C)nn3c2O)N2CCc3ccccc3C2)c1` (stereo not given), 42.6%.
Then `Cc1ccc(C(=O)OCC(=O)Nc2ccccc2)cc1NC(=O)c1ccco1`, with -0.6%.
For `CC1CCC(C(C)C)C(OC(=O)COC(=O)c2cc(O)ccc2N)C1` (stereo not given), the inhibition is 59.5% (active).
As for `Cn1c(=O)n(Cc2ccc(Cl)cc2)c(=O)c2c1nc1n2CCN1Cc1ccco1`, the figure is 7.4%.
As for `Cc1ccc(S(=O)(=O)N2CCC(=O)N(CCOCc3cccc(F)c3)CC2)cc1`, the figure is 6.5%; as for `N#CC(C#N)=C1C=C2C=C(N3CCCCCC3)CCC2CC1` (stereo not given), 50.6% (active); as for `O=C(COC(=O)c1cc(=O)c2ccccc2o1)NC1CCCC1`, 30.5%.
Then `CSc1nc2ccccc2n1CC(=O)N1CCCCC1`, with 8.7%; and `COc1ccccc1NC(=O)c1cnc2c(-c3ccccc3)c(C)nn2c1C`, with 8.9%; and `CCN1CCc2c(C#N)c(N3CCOCC3)nc(N3CCOCC3)c2C1`, with -3%.
With `COc1ccc(OC)c(S(=O)(=O)Nc2ccccc2SC)c1`, the inhibition is 57.1% (active).

For the origin of these results see PubChem BioAssay AID1220 (Sanford-Burnham Center for Chemical Genomics, 2008).
